# High-throughput results deposited in PubChem by National Center for Advancing Translational Sciences (NCATS).
# TGFb inhibitor: qHTS for Inhibitors of TGF-b. HepG2 CAGA-GFP TGF-b/SMAD3 reporter, GFP fluorescence, 18 h; TGF-beta stimulated, 500 pg/mL final. Potency, µM (doses to about 46.1 µM), for inactives: at the highest dose activity, negative = inhibition, usual class: inhibitors. actives 1.2% (n = 410,000). AID 588855, 2011; note: potency is the fitted concentration of half-maximal effect; % is set by controls: 0 for no effect and ±100 for the full control effect; nearly all actives have a fitted effect of over 65% in size
#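 GFP signal (ex488/em500-530) from TGF-beta-stimulated HEPG2 CAGA-GFP cells, 500 pg/mL final, 18 h at 37 degrees C in DMEM plus 1% FBS, normalized to unstimulated and DMSO-stimulated controls.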
# HepG2 viability: qHTS for Inhibitors of TGF-b: Cytotox Counterscreen. HepG2 CAGA-GFP viability, ATP luminescence, 18 h. Potency, µM (titrated, usually from 46.1 µM), without a hit: top-dose activity change, negative = cytotoxicity, actives largely listed as cytotoxic. actives 0.76% (n = 410,000). AID 588856, 2011; note: potency is the fitted concentration of half-maximal effect
#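 HepG2 CAGA-GFP cells (1000/well, DMEM with 1% FBS) received compound, then TGF-beta at 500 pg/mL final, and were incubated 18 hours at 37 degrees C. Viability was read by CellTiter-Glo luminescence. Media-only wells were set as complete cell-killing and DMSO as no toxicity.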
# IL-1B inflam inh: qHTS for Inhibitors of Inflammasome Signaling: IL-1-beta AlphaLISA Primary Screen; AID 743279, 2014; actives 4.7% (n = 360,000); THP-1 LPS/ATP IL-1B secretion, AlphaLISA, 16 h; hits give low values; activity change, % at 57.5 µM; in the data active = activity change below about -50%; inconclusive = mostly about -30% to -49%; note: % is set by controls: 0 for no effect and ±100 for the full control effect
#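 THP-1 cells pretreated 1 hr with compounds (up to 57.5 uM final), then stimulated with LPS (250 ng/mL final) plus ATP (1.25 mM final); secreted IL-1B measured by AlphaLISA after 16 hr, decreased signal indicating inhibition.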
# TDP1 inh: qHTS Assay for Inhibitors of Tyrosyl-DNA Phosphodiesterase (TDP1). recombinant TDP1, AlphaScreen DNA substrate cleavage. Potency, µM (top dose mostly 130 µM), for the others: at the highest dose activity change, negative = inhibition, hits mostly inhibitors. actives 0.28% (n = 350,000); note: potency is the fitted concentration of half-maximal effect; % is set by controls: 0 for no effect and ±100 for the full control effect; nearly all actives have a fitted effect of over 40% in size
# Target sequence (Q9NUW8 whole entry, looked up): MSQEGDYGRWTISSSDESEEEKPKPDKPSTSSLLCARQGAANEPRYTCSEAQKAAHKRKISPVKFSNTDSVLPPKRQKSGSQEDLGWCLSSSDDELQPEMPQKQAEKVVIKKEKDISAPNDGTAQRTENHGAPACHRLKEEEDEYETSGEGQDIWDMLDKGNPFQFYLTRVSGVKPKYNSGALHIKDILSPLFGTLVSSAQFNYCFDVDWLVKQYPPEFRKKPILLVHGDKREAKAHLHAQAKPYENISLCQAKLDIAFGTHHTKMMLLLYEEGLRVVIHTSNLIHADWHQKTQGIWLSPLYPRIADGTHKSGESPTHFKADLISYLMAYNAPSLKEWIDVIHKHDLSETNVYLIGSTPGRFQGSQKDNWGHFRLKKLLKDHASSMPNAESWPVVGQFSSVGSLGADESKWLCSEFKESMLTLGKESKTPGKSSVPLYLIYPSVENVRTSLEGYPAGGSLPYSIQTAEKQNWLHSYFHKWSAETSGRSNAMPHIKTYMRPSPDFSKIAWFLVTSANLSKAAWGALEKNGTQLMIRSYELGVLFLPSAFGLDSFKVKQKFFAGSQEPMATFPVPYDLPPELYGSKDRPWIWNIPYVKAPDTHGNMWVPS
#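 Recombinant E. coli-expressed Tdp1 (1 nM) preincubated with compound 15 min at RT, then 5'-biotin/3'-phosphotyrosine-FITC DNA substrate (15 nM) added for 5 min. AlphaScreen beads (10 ug/ml) added, 10 min RT; tyrosine-FITC cleavage read as signal loss.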
# TDP1 cell noCPT: qHTS for Inhibitors of human tyrosyl-DNA phosphodiesterase 1 (TDP1): qHTS in cells in absence of CPT | DT40 Tdp1-/- hTDP1 cells, no CPT, ATP luminescence, 48 h | Potency, µM (highest dose often 46.2 µM), without a hit: at the highest dose activity change, negative = growth inhibition, actives largely listed as inhibitors | actives 15% (n = 420,000) | AID 686978, 2013; note: potency is the fitted concentration of half-maximal effect; % is set by controls: 0 for no effect and ±100 for the full control effect; nearly all actives have a fitted effect of over 55% in size
#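 Chicken DT40 Tdp1-/- cells stably complemented with human TDP1 were seeded at 400 cells/well with DMSO in place of 20 nM camptothecin. After compound pinning, cells grew at least 48 hr at 37 °C; viability read by CellTiter-Glo luminescence.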
# DT40 TDP1 CPT: qHTS for Inhibitors of human tyrosyl-DNA phosphodiesterase 1 (TDP1): qHTS in cells in presence of CPT; chicken DT40 Tdp1-/-;hTDP1 cells + 20 nM CPT, ATP luminescence, 48 h; Potency, µM (doses to about 46.2 µM), for inactives: at the highest dose activity change, negative = growth inhibition, most hits filed as inhibitors; actives 12% (n = 420,000); AID 686979, 2013; note: potency is the fitted concentration of half-maximal effect; % is set by controls: 0 for no effect and ±100 for the full control effect; nearly all actives have a fitted effect of over 55% in size
#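 Cell growth measured by CellTiter-Glo luminescence after a minimum 48 h, 37 C compound exposure with 20 nM CPT in Tdp1-knockout DT40 cells stably expressing hTDP1, seeded 400/well; qHTS titration format.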
# Starred values were filed as active, the others as inactive; ? = inconclusive; . = no result shown; [ ] = dose if it differs, or a comment. Most compounds without a hit are left out; they make up all but 19% or so of the library. Unless noted, calls come from the whole dose curve; as a rule, active = well fitted curve in the direction sought with a large enough effect; inconclusive = small, poorly fitted or top-dose-only effect, or another doubt; inactive = no such curve, though single readings can be large; an effect the other way counts as inactive or inconclusive.
SMILES,TGFb inhibitor,HepG2 viability,IL-1B inflam inh,TDP1 inh,TDP1 cell noCPT,DT40 TDP1 CPT
Cc1ccc(-n2nc3c(=O)n(CCCC(=O)NCCN4CCN(C)CC4)nc(C)c3c2C)cc1,-1.9%,-2.4%,?,1.4%,25.8%,2.8%
CCCC(O)(CCC)C(=O)NN(C(=O)CCl)c1ccccc1,?,-89.1%,?,4.6%,10.3µM*,11.6µM*
Cc1ccc2c(c1)N(CC(=O)Nc1ccccc1C(F)(F)F)C(=O)c1cccnc1O2,0.0%,-16.1%,.,5.0%,?,?
O=[N+]([O-])c1ccc(CN2CCN(c3ccc([N+](=O)[O-])cc3)CC2)cc1,?,-19.0%,-53.6*,.,18.4µM*,?
COc1ccc(-c2cc(C(=O)N(C)Cc3cccc(OC)c3OC)c3ccccc3n2)cc1OC,5.0%,-11.2%,-10.1,.,14.6µM*,20.6µM*
Cc1cccc(N2CCN(C(=O)CS(=O)(=O)Cc3nc(-c4ccccc4F)oc3C)CC2C)c1 (stereo unspecified),-28.8%,-18.5%,17.5,2.2%,?,?
CC(=O)N1c2ccc(C)cc2C(c2ccccc2)CC1C (stereo unspecified),-28.6%,-18.6%,-55.4*,.,?,?
O=C(Nc1ccc2c(c1)OCCO2)C(c1ccccc1)n1c(=O)c(-c2ccco2)nc2ccccc21 (stereo unspecified),.,.,-4.5,.,?,4.11µM*
COc1ccccc1NC(=O)CN1CCN(CC(=O)Nc2cc(C)ccc2OC)CC1,7.9%,-0.8%,17.3,.,-28.0%,-23.3%
O=C(Nc1cccc(C(F)(F)F)c1)c1cccnc1NCCc1ccccc1,?,-102.0%,-67.4*,3.5%,16.4µM*,?
C/C(=N\NC(=O)c1cccc(N/N=C(\C)c2cc(O)ccc2O)c1)c1cc(O)ccc1O,?,-50.3%,0.0,8.2%,16.4µM*,11.6µM*
S=C1SCN(Cc2cccnc2)CN1Cc1ccccc1,?,-0.2%,-106.8*,3.7%,4.61µM*,2.91µM*
Nc1nc(N2CCCCC2)nc(N(c2ccccc2)c2ccccc2)n1,-2.6%,-4.1%,1.4,4.3%,?,?
N#Cc1ccc(C(=O)N(Cc2ccco2)Cc2cccs2)cc1,0.9%,1.3%,.,2.1%,?,?
COCCN1CCC(CNCc2cn[nH]c2-c2ccc(C)c(C)c2)C1 (stereo unspecified),3.9%,-0.9%,?,-2.7%,-7.6%,-1.5%
COC(=O)c1ccc(NC(=O)CCc2c(C)nn(-c3ccc(N4CCCCC4)nn3)c2C)cc1,-8.1%,-24.4%,.,7.1%,?,23.1µM*
CC(=O)OC[C@H]1O[C@@H](CCO/N=C2/[C@H]3O[C@@H]3[C@@H](O)[C@H]3[C@H]2CCn2c(=O)n(-c4ccccc4)c(=O)n23)C=C[C@@H]1OC(C)=O,.,.,.,-0.5%[21 µM],.,.
COc1cc(NC(=O)CCn2cnc3ccccc3c2=O)cc(OC)c1,2.1%,-1.3%,.,-4.4%,?,-17.3%
C/C(=N\NC(=O)c1n[nH]c2c1CCC2)c1ccco1,16.8%,-38.1%,.,.,?,-21.9%
CCN(CC)C(=O)c1cccc(-c2csc(C(O)c3ccco3)n2)c1 (stereo unspecified),1.0%,-14.5%,0.0,.,?,20.6µM*
CC(C)c1onc(C(=O)NCCc2ccccc2)c1[N+](=O)[O-],-14.4%,-8.0%,-11.8,-2.3%,?,20.6µM*
Cc1cc(C)c(C#N)c(SCC(=O)c2cccs2)n1,0.0%,-0.1%,-98.5*,50.1µM*,?,-23.2%
COc1ccc(-c2nc(N3CCOCC3)nc3n[nH]c(N)c23)cc1,11.2µM*,-49.1%,-70.3*,0.0%,18.4µM*,18.4µM*
CC(C)CCNC(=O)c1ccc2c(c1)NC(=O)C(CS(=O)(=O)Cc1ccc(F)cc1)N2 (stereo unspecified),?,-27.8%,.,1.1%,16.4µM*,16.4µM*
Cc1nnc(NC(=O)C2CC(=O)N(Cc3ccccc3)C2)s1 (stereo unspecified),12.4%,11.6%,-5.8,1.7%,-1.5%,-1.4%
SMILES,TGFb inhibitor,HepG2 viability,IL-1B inflam inh,TDP1 inh,TDP1 cell noCPT,DT40 TDP1 CPT
COc1ccc(C(=O)N2CCN(c3ccc(C)cc3C)CC2)cc1OC,0.6%,-34.4%,-17.0,-2.6%,25.9µM*,20.6µM*
COc1cc(C2c3c(-c4ccccc4O)n[nH]c3C(=O)N2Cc2ccco2)ccc1OCC(C)C (stereo unspecified),?,-110.7%,.,12.3%,18.4µM*,?
COc1ccc2[nH]c3c(c2c1)CCN1C(=O)C(CC(=O)NCCCn2ccnc2)C[C@H](C(=O)N(C(C)C)C(C)C)[C@@]31C (stereo partly specified),-20.0%,-3.0%,-18.6,2.8%[56.1 µM],-15.6%,-10.9%
CCCCCCSc1cc(-c2nc3ccc(Cl)cn3c2NC2CCCCC2)ccc1OC,?,-14.4%,-16.7,-6.0%,16.4µM*,?
CN(C(=O)C1CCCCC1)C1CCS(=O)(=O)C1 (stereo unspecified),-9.0%,-7.7%,-4.5,.,-4.3%,-16.1%
COc1ccccc1N1CCN(S(=O)(=O)c2ccc3c(c2)CC(C)N3C(C)=O)CC1 (stereo unspecified),-22.5%,-17.0%,-1.5,5.9%,?,?
CCCCCCCNC(=O)C1(CC2CC(c3ccc(Cl)cc3)=NO2)CCN(C(=O)c2cc(OCC)c(OCC)c(OCC)c2)CC1 (stereo unspecified),-16.8%,-12.6%,-27.7,.,10.3µM*,20.6µM*
O=C1c2ccccc2-c2nnc(-c3ccc(O)cc3)cc21,-2.9%,2.5%,-23.5,-1.8%,?,?
Cc1ccc(CC(C)(O)CC(C)(O)Cc2ccc(C)cc2)cc1 (stereo unspecified),?,-66.0%,-3.1,.,18.4µM*,20.6µM*
COc1ccccc1N1CCN(C(=O)C2CCN(S(=O)(=O)c3ccccc3)CC2)CC1,-6.6%,3.1%,9.3,4.7%,-18.8%,-18.5%
Cc1ccccc1-c1nc(CS(=O)(=O)CC(=O)NCC(C)c2ccccc2)c(C)o1 (stereo unspecified),?,-17.3%,.,8.1%,16.4µM*,?
CCn1c(=NC(=O)CCS(=O)(=O)c2ccccc2)sc2cccc(OC)c21,-25.2%,-14.9%,0.0,1.4%,7.31µM*,9.2µM*
CCc1nc(SCC(=O)O)c(C#N)cc1C,-8.4%,4.4%,14.4,5.6%,2.9%,4.4%
Cc1cccc(NC(=O)CSc2nc3ccccc3nc2N2CCCCC2)c1C,14.2%,-16.2%,.,1.1%,11.6µM*,23.1µM*
